We go through 67 molecules from PubChem BioAssay AID2289 (National Center for Advancing Translational Sciences (NCATS), 2010).

Structures are written as SMILES. Screen size: about 340,000 compounds; about 3,300 (0.97%) were called active. Inconclusive results (about 9%) are left out. The call rests on the fitted dose curve; in most records, active means well fitted inhibition curve with a large enough effect; inconclusive means small, poorly fitted or top-dose-only effect, or effect the other way; inactive means flat fitted curve, though single readings scatter. This is one part of the list.
Potency means the concentration at half of the fitted maximal effect.

A short description of this experiment: qHTS Assay for Modulators of miRNAs and/or Inhibitors of miR-21. Further: nearly all actives have a fitted effect of over 55% in size. Particulars: HeLa miR-21-FLuc reporter, luciferase luminescence, 48 h; actives lower the signal. The method in brief:
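HeLa cells stably expressing CMV-driven firefly luciferase with a downstream miR-21 binding sequence, endogenously expressing miR-21, were treated with titrations (up to about 40uM final) for 48 hours at 37 degree Celsius. Luciferase luminescence was read after lysis.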
Regarding `COc1cc(/C=N/NC(=S)NC2CC3CCC2C3)ccc1O` (configuration not stated), the Potency was 7.36 µM (active).
In the case of `C=C(C)C1Cc2cc3ccc(=O)oc3cc2O1` (configuration not stated) it was 16.5 µM (active).
Then `Cc1ccc2sc(-c3ccc(NC(=O)CCN4C(=O)c5ccccc5C4=O)cc3)nc2c1`, with 0.104 µM (active); and `N#Cc1ccc(-c2csc(NC3=NCCCCC3)n2)cc1`, with 6.56 µM (active); and `O=C(NC12CC3CC(CC(C3)C1)C2)N1CCN(C(=O)c2ccco2)CC1`, with 16.5 µM (active).
Then `COc1cc(NC(=O)c2c(OC)cccc2OC)ccc1NC(=O)c1cc2ccccc2o1`, with 5.21 µM (active).
Turning to `O=C(NC1=NCCS1)c1ccc(C(F)(F)F)cc1`, the Potency was 6.56 µM (active).
In the case of `N#Cc1ccccc1OCC(=O)Nc1ccc2c(c1)OCCCO2` it was 2.61 µM (active).
In the case of `COc1ccc(/C=N/NC(=O)c2ccoc2C)cc1O` it was 6.56 µM (active); in that of `O=C(CSc1ccc(-c2ccccc2)nn1)Nc1ccc2c(c1)OCCO2`, 8.26 µM (active).
On to `O=C(NCc1cccnc1)c1cc(-c2ccccc2)on1`, for which the Potency is 18.5 µM (active).
Take `Cc1nn(-c2ccc(Br)cc2)c(=O)c2ccccc12`: the Potency was 2.93 µM (active).
Then `COc1ccc(-c2cc(C)nc3c(-c4ccccc4)cnn23)cc1`, with 0.233 µM (active); and `Cc1ccc(-c2nnc(-c3cccnc3)o2)cc1`, with 4.65 µM (active); and `CN(C)c1ccc(/C=N\Nc2ccccn2)cc1`, with 0.521 µM (active).
Consider `CCCCC(=O)Nc1ccc2c(c1)oc1ccccc12`, for which the Potency was 2.33 µM (active).
On to `CCOC(=O)Cc1c(C)nc2c(-c3ccccc3)cnn2c1C`, for which the Potency is 16.5 µM (active).
As to `CC(=O)Oc1ccc(-c2csc(Nc3cccc(C)n3)n2)cc1`, the Potency was 1.47 µM (active).
In the case of `Cc1cc(N)n2ncc(-c3cccc(Br)c3)c2n1` it was 3.29 µM (active); in that of `CCN(CC)C(=O)CCCOc1ccc(Cl)cc1Cl`, 14.7 µM (active).
Take `CCC(=O)c1ccc(OCc2ccc(C#N)cc2)cc1`: the Potency is 9.27 µM (active).
Turning to `Oc1ccc(-c2csc(Nc3ncccn3)n2)cc1O`, the Potency is 5.85 µM (active).
Then `O=C(Nc1ccc2oc(-c3ccccc3)nc2c1)c1ccccc1F`, with 1.31 µM (active); and `O=C(CCCOc1ccc(Cl)cc1Cl)Nc1ccccn1`, with 11.7 µM (active).
For `Cc1ccccc1Nc1nnc(SCC(=O)NC(=O)Nc2ccc3c(c2)OCCO3)s1`, the Potency is 10.4 µM (active).
In the case of `Cc1ccc(OCC(=O)Nc2ccc(F)cc2)c([N+](=O)[O-])n1`, the Potency is 7.36 µM (active).
In the case of `Cc1cccc(NC(=S)NNC(=O)c2ccccc2Br)c1` it was 2.07 µM (active); in that of `Cc1ccnc(NC(=S)NC(=O)c2ccco2)c1`, 1.17 µM (active).
Regarding `CCCCCC(=O)Nc1ccc2ccccc2c1`, the Potency is 4.65 µM (active).
In the case of `Cc1cc(N)n2ncc(-c3ccc(F)cc3)c2n1`, the Potency was 4.65 µM (active).
Then `CCOC(=O)c1cnc(SCCc2ccccc2)nc1N`, with 1.65 µM (active); and `CC(O)CNc1ncnc2cc(-c3ccc(F)cc3)sc12` (configuration not stated), with 4.65 µM (active); and `Cc1ccc(SCC(=O)Nc2ccc3c(c2)OCCO3)cc1`, with 1.65 µM (active).
For the molecule `Cc1ccc(NC(=O)c2cc3ccccc3oc2=N)cc1`, the Potency was 0.0736 µM (active).
As for `Cc1ccc(NC(=O)Cc2noc3ccccc23)cc1`, the Potency was 7.36 µM (active).
Regarding `CC(=O)c1ccc(NC(=O)c2ncn(-c3ccccc3)n2)cc1`, the Potency was 5.85 µM (active).
In the case of `O=C(CSc1nc(-c2ccc(F)cc2)cs1)N1CCOCC1` it was 6.56 µM (active).
Then `c1ccc(-c2cnc(-c3cccnc3)o2)cc1`, with 13.1 µM (active).
Then `Cc1ccc2c(CSc3nnc4ccccn34)cc(=O)oc2c1C`, with 13.1 µM (active).
With `O=C(c1cc2ccccc2oc1=O)N1CCOCC1`, the Potency was 16.5 µM (active).
In the case of `C=CCn1c(SCC(N)=O)nc2scc(-c3ccc(C)o3)c2c1=O` it was 5.85 µM (active).
In the case of `CCc1ccc2oc(-c3cc(N)cc(C)c3O)nc2c1` it was 2.93 µM (active); in that of `c1ccc(-c2onc3cc4c(cc23)OCCO4)cc1`, 2.07 µM (active).
As for `Clc1ccc(CSc2nnc3ccccn23)c(Cl)c1`, the Potency is 16.5 µM (active).
Then `COc1ccc(N=Nc2cc(C)ccc2O)cc1`, with 0.521 µM (active).
In the case of `Cc1ccc(Cn2nnc3c(=O)[nH]c(C4CCCN(S(=O)(=O)c5ccccc5)C4)nc32)cc1` (configuration not stated) it was 18.5 µM (active).
Then `COc1cc(C=O)ccc1OCc1cccc(Br)c1`, with 14.7 µM (active); and `CC(C)(C)c1ccc(SCCc2cccnc2)cc1`, with 8.26 µM (active).
Take `O=C(Nc1ccc2c(c1)OCCO2)C1CC1c1ccccc1` (configuration not stated): the Potency is 7.36 µM (active).
In the case of `COc1ccccc1NC(=O)c1cc2ccc3cccnc3c2[nH]1`, the Potency was 2.33 µM (active).
In the case of `CN(CC(=O)NCCc1ccccc1)Cc1ccco1` it was 14.7 µM (active); in that of `N#C/C(=C\c1c[nH]c2ccccc12)c1nnc2n1CCCCC2`, 18.5 µM (active).
In the case of `O=C(CSc1ccc(-c2ccccc2)nn1)c1cccs1` it was 7.36 µM (active); in that of `Nn1c(SCc2ccccc2)nc2ccccc21`, 4.14 µM (active).
In the case of `C/C(=N/NC(=O)c1cccs1)c1cccs1` it was 2.93 µM (active); in that of `Cc1nn(-c2ccc3ccccc3c2)c(=O)c2ccccc12`, 2.93 µM (active); in that of `O=c1cc(-c2ccc3c(c2)OCCO3)oc2ccc(Cl)cc12`, 0.185 µM (active).
As for `Cc1ccc2nc(N3C(=O)C(O)=C(C(=O)c4ccco4)C3c3cccs3)sc2c1` (configuration not stated), the Potency is 5.21 µM (active).
Then `O=C(CC1CS(=O)(=O)CC1CC(=O)Nc1ccc2c(c1)OCCO2)Nc1ccc2c(c1)OCCO2` (configuration not stated), with 7.36 µM (active); and `CCOc1ccc(NC(=O)Nc2cc(C)ccc2F)cc1`, with 1.85 µM (active); and `Cc1ccsc1/C=N\NC(=O)c1cc(C(C)(C)C)[nH]n1`, with 4.14 µM (active).
In the case of `CN1CCN(c2nc(-c3cc4ccccc4o3)cs2)CC1` it was 5.21 µM (active); in that of `CCC(C)c1ccc(OCc2ccc(C(=O)O)o2)cc1` (configuration not stated), 0.233 µM (active).
In the case of `CCc1ccc(C(=O)Nc2cc(C)ccc2F)s1` it was 6.56 µM (active); in that of `O=C(NC(=S)Nc1ccccn1)c1ccco1`, 3.69 µM (active).
Take `Cc1ccc(Nc2nc(C)cs2)cc1`: the Potency was 6.56 µM (active).
Then `CNC(C)C#Cc1ccc2c(=O)c3c(OC)cccc3oc2c1` (configuration not stated), with 3.69 µM (active).
